# Article PMC5540273 (PLoS ONE, 2017)
# System: BRSK2
# 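Also: kd values determined as follow-up on hits from a single-replicate KINOMEscan panel screen.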
row,Compound,Kd
1,O=c1cc(N2CCOCC2)nc2n(Cc3ccccc3F)ccn12 [GSK2297428],> 10 µM
2,c1ccc(-c2ccnc3[nH]ccc23)cc1 [SB-693578],> 10 µM
3,Cc1ccccc1Cn1ccn2c(=O)cc(N3CCOCC3)nc12 [GSK2269905],> 10 µM
4,COc1ccc(-c2coc3ccc(-c4nnc(C)o4)cc23)cc1,> 10 µM
5,COc1cccc(NC(=O)Nc2ccc(C)c(-c3ccc(C(=O)Nc4ccncc4)cc3)c2)c1 [GSK1398474],> 10 µM

# System: BUB1
row,Compound,Kd
1,COc1ccc2cc(-c3nc(-c4ccccc4C(C)C)[nH]c3-c3ccncc3)ccc2c1 [SB-660566],0.47 µM
2,CS(=O)(=O)Cc1ccc(Nc2nccc(-c3c(-c4cccc(NC(=O)C5CCCCC5)c4)nn4ncccc34)n2)cc1 [GSK350559],0.029 µM
3,Fc1ccc(-c2nc[nH]c2-c2ccncc2)cc1 [SB-217360],0.89 µM
4,CSc1ccc(-c2nc3n(c2-c2ccncc2)CCC3)cc1 [SKF-105561],0.26 µM
5,CCCCc1nn2ncccc2c1-c1ccnc(NC2CC2)n1 [GW684374],3.3 µM
6,COc1cc2ncnc(Nc3cccc(Br)c3)c2cc1OC.Cl [GI230329],0.13 µM

# System: CAMK2A
row,Compound,Kd
1,O=C(Nc1n[nH]c2nc(-c3cccs3)c(Br)cc12)C1CC1 [SB-735297],> 10 µM
2,Cc1ccc(NC(=O)c2ccc(Cl)cc2)cc1-c1ccc(C(=O)Nc2ccncc2)cc1 [GSK1398467],> 10 µM
3,COC(=O)c1cccc(NC(=O)NC2CCN(c3ccnc(Nc4ccc(OC)cc4)n3)C2)c1 (stereo not drawn) [GSK1379746],> 10 µM
4,CNc1nc(-c2ccc3c(N)n[nH]c3c2)cc(N2C[C@@H](C(=O)Nc3ccccc3)CC[C@H]2C)n1 [GSK2298859],> 10 µM

# System: CAMK2B
row,Compound,Kd
1,O=C(Nc1n[nH]c2nc(-c3cccs3)c(Br)cc12)C1CC1 [SB-735297],> 10 µM
2,Cc1ccc(NC(=O)c2ccc(Cl)cc2)cc1-c1ccc(C(=O)Nc2ccncc2)cc1 [GSK1398467],> 10 µM
3,COC(=O)c1cccc(NC(=O)NC2CCN(c3ccnc(Nc4ccc(OC)cc4)n3)C2)c1 (stereo not drawn) [GSK1379746],> 10 µM
4,CNc1nc(-c2ccc3c(N)n[nH]c3c2)cc(N2C[C@@H](C(=O)Nc3ccccc3)CC[C@H]2C)n1 [GSK2298859],> 10 µM

# System: T1, CDC2L5
# T1 construct: gene CDK13
row,Compound,Kd
1,CCn1c(-c2ccccc2)nc2cnccc21 [SB-733416],> 10 µM
2,CCn1c(-c2c(N)noc2C)nc2cnccc21 [SB-737856],> 10 µM
3,COc1ccc(CSc2nnc(-c3ccc4c(c3)CCO4)o2)cc1,> 10 µM

# System: T2, CDK11
# T2 construct: gene CDK19
row,Compound,Kd
1,Nc1ncnc2occ(-c3ccc4c(c3)CCN4C(=O)Cc3cc(F)ccc3F)c12 [GSK2645446],1.1 µM
2,O=c1cc(N2CCOCC2)nc2n(Cc3cccc(Cl)c3Cl)c3ccccc3n12 [GSK2299009],> 10 µM
3,CC(=O)c1cccc(NC(=O)NC2CCN(c3ccnc(Nc4ccc(F)cc4)n3)C2)c1 (stereo not drawn) [GSK1379710],2 µM
4,Cc1cnc(N)c(/C=C/c2cncc(C(=O)NCCc3ccc(Cl)cc3Cl)c2)c1.Cl [GSK190937],0.41 µM

# System: CDK4-cyclinD1
row,Compound,Kd
1,CC(=O)c1c(C)c2cnc(Nc3ccc(N4CCNCC4)cn3)nc2n(C2CCCC2)c1=O,0.0013 µM
2,CC(C)c1ccc(O)cc1Nc1ccnc2ccc(C(F)(F)F)cc12 [GW482059],> 10 µM
3,CC(=O)c1c(C)c2cnc(Nc3ccn(C)n3)nc2n(C2CCCC2)c1=O,0.023 µM

# System: CDK4-cyclinD3
row,Compound,Kd
1,CC(=O)c1c(C)c2cnc(Nc3ccc(N4CCNCC4)cn3)nc2n(C2CCCC2)c1=O,0.00062 µM
2,CC(=O)c1c(C)c2cnc(Nc3ccn(C)n3)nc2n(C2CCCC2)c1=O,0.0099 µM
3,CCc1ccc(-c2ccc3c(c2)-c2n[nH]cc2S(=O)(=O)N3C)cc1,> 10 µM

# System: CDK4
row,Compound,Kd
1,O=C(Nc1n[nH]c2cc(-c3ccsc3)ccc12)C1CC1 [SB-732932],> 10 µM
2,COc1nccc(-c2c(-c3ccc(F)cc3)ncn2CCCN2CCOCC2)n1 [SB-282852],> 10 µM
3,O=C1NC(=O)C(c2ccc(Cl)cc2)=C1Nc1cccc(Cl)c1 [SB-317651],> 10 µM
4,CNc1nc(-c2ccc3c(N)n[nH]c3c2)cc(N2C[C@@H](C(=O)NC3CCCCC3)OC[C@H]2C)n1 [GSK2375584],> 10 µM
